Source: PubChem (several laboratories)
Most compounds without a hit are left out; they make up all but 5.4% or so of the library.
GASC-1 inh: human JMJD2C demethylase inhibition. Q9H3R0. GST-JMJD2C(1-420) H3K9me3 demethylation, DELFIA europium. inhibition, % at 2.35 µM. 0.069% of 330,000 active;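 active = more than half of a compound's replicate wells show inhibition beyond 50%, single wells judged on their own value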;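 also: signal counts dimethyl H3K9 product captured on neutravidin plate; 0% = median of DMSO wells and 100% = 0.3 times that DMSO median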
Target sequence (Q9H3R0 1-420 limits assumed): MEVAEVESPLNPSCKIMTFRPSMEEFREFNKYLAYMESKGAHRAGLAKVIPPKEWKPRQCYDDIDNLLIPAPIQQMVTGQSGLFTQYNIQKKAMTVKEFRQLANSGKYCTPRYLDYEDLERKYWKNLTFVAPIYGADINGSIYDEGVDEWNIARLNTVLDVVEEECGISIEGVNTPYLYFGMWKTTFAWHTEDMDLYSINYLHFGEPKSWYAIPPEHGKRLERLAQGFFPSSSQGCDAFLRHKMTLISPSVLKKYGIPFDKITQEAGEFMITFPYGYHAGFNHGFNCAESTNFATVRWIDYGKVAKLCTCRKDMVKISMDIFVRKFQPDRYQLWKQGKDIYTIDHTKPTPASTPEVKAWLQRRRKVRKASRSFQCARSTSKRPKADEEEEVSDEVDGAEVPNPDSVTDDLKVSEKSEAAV
MIN6 prolif: induces beta-cell replication in MIN6 cells; AID 2380; proliferation, % at 10 µM; 0.29% of 330,000 active; MIN6 cells proliferation, ATPlite luminescence, 48 h; cells starved in 0.2% serum; 100% = growth in 10% serum;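 active = compounds whose signal lies at least 3.5 SD above the mean of all wells on their plate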;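 also: 0% = DMSO-treated cells in low-serum medium and 100% = 10% serum control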
Exocytosis inh: lytic granule exocytosis inhibition; inhibition, % at 10 µM; 0.66% of 360,000 active; TALL-104 LAMP-1 surface exposure, flow cytometry; cells stimulated with thapsigargin and PMA; AID 651702;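 active = inhibition above about 55%, limit read from the data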
ALR H2O2 inh: human ALR oxidase inhibition via reduced H2O2; purified ALR, DTT oxidation, H2O2 HRP-luminol luminescence; inhibition, % (concentration not given with the values); 3.8% of 290,000 active; AID 485317;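 active = mean replicate inhibition above about 79%, with every replicate also reaching it, limit read from the data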
Target sequence (P55789 whole entry, looked up): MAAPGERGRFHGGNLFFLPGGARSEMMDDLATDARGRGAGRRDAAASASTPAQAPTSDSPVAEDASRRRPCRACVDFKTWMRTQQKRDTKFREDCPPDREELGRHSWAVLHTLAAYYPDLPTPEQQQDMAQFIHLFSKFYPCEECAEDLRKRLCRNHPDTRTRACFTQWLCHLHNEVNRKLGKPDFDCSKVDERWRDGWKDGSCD
PfM18AAP inh: blocks P. falciparum M18 aspartyl aminopeptidase; recombinant PfM18AAP, H-Glu-NHMec fluorogenic cleavage; AID 1822; inhibition, % at 7.35 µM; 1.2% of 290,000 active;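 active = inhibition above the campaign mean inhibition over all tested compounds plus 3 SD, cut at about 28% in these data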;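 also: 0% = plate median of test compound wells and 100% = 2 mM ZnCl2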
SMARCA2 act: activators of SMARCA2 function | MG213 cells, MMTV-luciferase reporter, dexamethasone, overnight | activation, % at 9.1 µM | 1% of 370,000 active; in the data active = activation above about 7.8%;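 also: 0% = vehicle wells and 100% = reference activator wells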
* = called active by the depositor; u = inconclusive; x = no result shown.

SMILES | GASC-1 inh | MIN6 prolif | Exocytosis inh | ALR H2O2 inh | PfM18AAP inh | SMARCA2 act
CCCn1c(/C=C/c2ccco2)nc2ccccc21 | 3 | -6 | -3 | 89* | 3 | 6
COc1ccc(C2CC(=O)C(c3ccc(C#N)cc3)=CN2Cc2ccccc2)cc1 (configuration not stated) | x | x | x | x | x | -4
CN1/C(=C\C(=O)c2cccs2)C(C)(C)c2ccccc21 | 2 | 0 | 2 | x | 4 | 6
Cc1c(CCC(=O)O)c(=O)oc2cc3occ(-c4ccc(F)cc4)c3cc12 | 4 | -1 | -1 | 97* | 16 | -4
O=c1cc(C(F)(F)F)[nH]c(=S)n1-c1ccccc1 | 4 | -4 | -11 | -1 | 30* | 1
CCN1/C(=C/c2cccc[n+]2C)Sc2ccc(OC)cc21 | -3 | -5 | 5 | 98* | 3 | -8
c1ccc(Nc2nc(NCC3CCCO3)c3ccccc3n2)cc1 (configuration not stated) | -2 | -3 | 0 | -1 | -4 | -1
CCOc1ccc(NC(=O)CSc2nc3ccsc3c(=O)n2CCC(=O)O)cc1 | 37 | 0 | 0 | 95* | 3 | 0
C#CCOc1ccccc1C(=O)NNc1ccc([N+](=O)[O-])cc1[N+](=O)[O-] | x | x | x | x | x | -2
Cc1cc(C(=O)CSc2nc3ccccc3c(=O)[nH]2)c(C)n1C | 2 | -1 | -3 | 98* | 26 | 0
C[C@@H]1CCCN1[C@H]1CS(=O)(=O)N[C@@H]1COCc1ccccc1 | x | x | 0 | x | x | -3
CCOC(=O)C1=C(CS(=O)(=O)c2ccc(F)c(C)c2)NC(=O)NC1c1ccc(O)c(O)c1 (configuration not stated) | -4 | -2 | 9 | 98* | 75* | -2
CCOc1ccc(/C=C2\SC(=S)N(N3C(=O)C4CC4C3=O)C2=O)cc1 (configuration not stated) | 2 | 0 | u | -15 | 31* | 1
COC(=O)C1CN(Cc2ccccc2)CCS(=O)(=O)N1Cc1ccc(C(F)(F)F)cc1 (configuration not stated) | x | x | x | x | x | -3
Cc1ccc(S(=O)(=O)N(C(=O)c2ccncc2)c2ccc(OC(=O)c3ccncc3)c3ccccc23)c(C)c1 | 10 | -5 | 100* | -30 | 11 | x
CCN(C(=O)[C@@H](C)[C@@H](O)c1ccc(C(C)=O)cc1)c1ccccc1 | x | x | x | x | x | -3
O=C(CCN1CCCO1)N1CCCC(N2CCN(c3ccccc3F)CC2)C1 (configuration not stated) | 10 | 0 | -9 | -10 | 7 | -3
CCCNC(=O)Cc1ncn[nH]1 | -5 | -3 | 2 | -23 | 23 | -4
C[C@H]1CCCN1c1cccc2c1S(=O)(=O)N1CC[C@@H](C1)O2 | x | x | x | x | x | -3
COC(=O)[C@H](C(C)C)N(Cc1cn(CC2CCCCC2)nn1)S(=O)(=O)c1ccc(F)cc1Br | x | x | x | x | x | 0
COc1ccc(C(=O)NCC2CCN(C(=O)C(=O)c3cccs3)CC2)c(OC)c1 | x | x | x | x | x | 0
O=C(Cc1cccc2ccccc12)NN1C(=O)CSC1=S | x | -1 | 20 | 50 | 20 | -2
Cc1nnsc1C(=O)NNc1c(Cl)cccc1Cl | -8 | 0 | 0 | 98* | 8 | -2
CC(C)(C)c1ccc(C(=O)CCCSC2=C(C#N)C(c3ccco3)C3=C(CCCC3=O)N2)cc1 (configuration not stated) | x | -6 | 1 | 3 | 16 | -2
O=C(C(=O)N1CCN(S(=O)(=O)c2ccc(OC(F)(F)F)cc2)CC1)c1cccc(C(F)(F)F)c1 | x | x | x | x | x | -2
SMILES | GASC-1 inh | MIN6 prolif | Exocytosis inh | ALR H2O2 inh | PfM18AAP inh | SMARCA2 act
CN(c1ccccc1C(=O)N1CCN(c2ccccc2F)CC1)S(=O)(=O)c1ccccc1 | 3 | 1 | -3 | -17 | 1 | 2
COc1cccc(NC(=O)CSc2nc3c(sc4ccccc43)c(=O)n2CCCN2CCCC2)c1 | -18 | -8 | 4 | 97* | -3 | 3
CCc1nc(SCC(=O)N2CCCC2)c2ccccc2n1 | 6 | -1 | -5 | 92* | 7 | -1
CC1CCN(C(=O)CSCC(=O)Nc2nc(-c3cccs3)cs2)CC1 | -19 | -2 | 0 | 98* | 5 | -2
CC(C)n1cnc2cc(NCc3ccccc3O)ccc21 | 3 | 0 | 3 | 99* | 13 | 0
O=S(=O)(Nc1ccc(Nc2ccccc2)cc1)c1ccc(F)cc1 | 2 | -5 | 6 | 98* | x | -6
O=c1[nH]c(/C=C\c2cccc(O)c2)nc(O)c1[N+](=O)[O-] | -2 | -3 | 0 | 40 | 6 | -3
CCOC(=O)/C(=N\Nc1ccccc1Cl)N1CCN(C)CC1 | -7 | 0 | -4 | 98* | 2 | 0
Nc1ccc2nc(SCc3cccc(F)c3)sc2c1 | 40 | -4 | 2 | 99* | -4 | 4
COC(=O)C1=NN(N=O)C2(CC(=O)N(c3cc(C)cc(C)c3)C2=O)C1 (configuration not stated) | -4 | 0 | -4 | 85* | 1 | 0
COc1ccc(-c2noc(C3CCCN(C(=O)Nc4ccc(Cl)cc4)C3)n2)cc1 (configuration not stated) | x | x | x | x | x | -1
CCCCN=C(NNc1ccc(Br)cc1)C(=O)OCC | 1 | 0 | 7 | 99* | 3 | 0
C=CCN1C[C@@H](COCc2ccccc2)Oc2cccc(F)c2S1(=O)=O | x | x | x | x | x | -2
COc1ccc(S[C@]2(C(=O)N(C)C)CC(=O)N(C(=O)C3CC3)[C@@H]2c2ccc(OC)cc2)cc1 | x | x | x | x | x | -4
Cc1cc(C(=O)N2CCCC(N3CCN(c4ccc(F)cc4)CC3)C2)c(C)o1 (configuration not stated) | -3 | 2 | -2 | 51 | 3 | -3
Cc1cc(C)cc(C(=O)OCCCN(C)C2CN(Cc3cn(Cc4ccccc4F)nn3)S(=O)(=O)C2)c1 (configuration not stated) | x | x | x | x | x | -2
O=C(N/N=C/c1c(O)n(-c2ccc(Cl)cn2)c(=O)c2ccccc12)C1CC1 | 2 | 0 | 0 | 95* | -1 | -4
COc1nc(-c2ccccc2)ccc1-c1noc(-c2ccccc2)n1 | 6 | -3 | -1 | -8 | -6 | 3
C[C@@]12C[C@@H]3C(=O)N(Cc4ccccc4)CC(=O)N3[C@@H]1N(S(=O)(=O)c1ccccc1)c1ccccc12 | x | x | x | x | x | 0
CC(C)C(=O)Nc1cccc(C(=O)Nc2ccccc2C(=O)O)c1 | -2 | -4 | 3 | -10 | -2 | 8
CN1C(=O)Cc2cc(S(=O)(=O)Nc3ccc(Cl)cc3)ccc21 | 5 | 0 | 0 | 7 | 29* | 2
COc1cc(CN2CCN(c3ncc(Cc4ccccc4)cn3)CC2)cc(OC)c1 | x | x | x | x | x | -5
Cc1ccc(NC2CCCN(C(=O)c3cc(C(C)C)nn3C)C2)cc1C (configuration not stated) | x | x | -9 | x | x | 1
CCN(CC)c1ccc(NC(=O)c2cc(Cl)ccc2OC)cc1 | -4 | 1 | -3 | 98* | 4 | 2
CCCCNC(=O)C[C@@H]1C(=O)N(CCc2ccc(Cl)cc2)C2=CCCCC[C@]21C(=O)OC | x | x | x | x | x | -1
CCOCCCNC(=O)CS(=O)(=O)Cc1nc(-c2cccc(OC)c2)oc1C | -3 | 2 | 1 | 98* | -6 | 3
CCCCCCCCC[n+]1cccc2c3ccccc3ccc21 | 4 | -8 | 56* | -13 | -12 | x
O=C1CCS/C(=N\N=C\c2ccc(Cl)cc2Cl)N1 | 21 | 1 | -4 | -6 | 24 | -4
Cc1ccc(Cn2cc(COC(=O)NCC(C)C)nn2)cc1 | x | x | x | x | x | -1
